# Data reported in PubChem BioAssay AID1159580 (chemical genetic matrix, 2015).
# Out of some 5,500 compounds screened, about 2,000 (36%) were called active. Another 18% or so got no clear call; they are omitted. The list shows a part of the results. A number with no mark means an inactive call. Rule as the data show it: active = normalized growth mostly below about 0.91 (no sharp cut-off); inconclusive = no clear call, values can overlap the other calls; inactive = mostly above about 0.92.
# Test: chemical genetic growth profiling, strain panel (AID 1159580);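 also: tested at 20 µM; growth read once vehicle control cultures reached saturation at 30 °C; 1 = growth at the plate median or of vehicle wells; lower values mean less growth of the strain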
# Conditions: S. cerevisiae deletion strains, growth OD
# [1] = locus YAR019C, strain CDC15, active compounds read low
# [2] = locus YBL105C, strain PKC1, active compounds read low
# [3] = locus YBR135W, strain CKS1, active compounds read low
# [4] = locus YBR136W, strain MEC1, active compounds read low
# [5] = locus YBR160W, strain CDC28, active compounds read low
# [6] = locus YDL017W, strain CDC7, active compounds read low
# [7] = locus YDL028C, strain MPS1, active compounds read low
# [8] = locus YDL101C, strain DUN1, active compounds read low
# [9] = locus YDL108W, strain KIN28, active compounds read low
# [10] = locus YDL132W, strain cdc53, active compounds read low
# [11] = locus YDL214C, strain PRR2, active compounds read low
# [12] = locus YDR052C, strain DBF4, active compounds read low
# [13] = locus YDR054C, strain cdc34, active compounds read low
# [14] = locus YDR226W, strain ADK1, active compounds read low
# [15] = locus YDR477W, strain SNF1, active compounds read low
# [16] = locus YER123W, strain YCK3, active compounds read low
# [17] = locus YER133W, strain GLC7, active compounds read low
# [18] = locus YFL009W, strain cdc4, active compounds read low
# [19] = locus YFL029C, strain CAK1, active compounds read low
# [20] = locus YFR003C, strain YPI1, active compounds read low
# [21] = locus YFR019W, strain FAB1, active compounds read low
# [22] = locus YFR028C, strain CDC14, active compounds read low
# [23] = locus YGR040W, strain KSS1, active compounds read low
# [24] = locus YGR052W, strain FMP48, active compounds read low
# [25] = locus YGR092W, strain DBF2, active compounds read low
# [26] = locus YHR030C, strain SLT2, active compounds read low
# [27] = locus YHR079C, strain IRE1, active compounds read low
# [28] = locus YHR082C, strain KSP1, active compounds read low
# [29] = locus YHR205W, strain SCH9, active compounds read low
# [30] = locus YIL147C, strain SLN1, active compounds read low
# [31] = locus YJL095W, strain BCK1, active compounds read low
# [32] = locus YJL128C, strain PBS2, active compounds read low
# [33] = locus YJL157C, strain FAR1, active compounds read low
# [34] = locus YJR016C, strain ILV3, active compounds read low
# [35] = locus YJR066W, strain TOR1 (second series), active compounds read low
# [36] = locus YJR066W, strain TOR1, active compounds read low
# [37] = locus YKL048C, strain ELM1, active compounds read low
# [38] = locus YKL067W, strain YNK1, active compounds read low
# [39] = locus YKL101W, strain HSL1, active compounds read low
# [40] = locus YKL193C, strain SDS22, active compounds read low
# [41] = locus YKL203C, strain TOR2, active compounds read low
# [42] = locus YLR133W, strain CKI1, active compounds read low
# [43] = locus YLR403W, strain SFP1, active compounds read low
# [44] = locus YML070W, strain DAK1, active compounds read low
# [45] = locus YMR001C, strain CDC5, active compounds read low
# [46] = locus YMR205C, strain PFK2 (second series), active compounds read low
# [47] = locus YMR277W, strain FCP1, active compounds read low
# [48] = locus YNL006W, strain LST8, active compounds read low
# [49] = locus YNL020C, strain ARK1, active compounds read low
# [50] = locus YNL161W, strain CBK1, active compounds read low
# [51] = locus YNL183C, strain NPR1, active compounds read low
# [52] = locus YNL207W, strain RIO2, active compounds read low
# [53] = locus YNL222W, strain SSU72, active compounds read low
# [54] = locus YNL307C, strain MCK1 (second series), active compounds read low
# [55] = locus YOL078W, strain AVO1, active compounds read low
# [56] = locus YOL136C, strain PFK27, active compounds read low
# [57] = locus YOR061W, strain CKA2, active compounds read low
# [58] = locus YOR119C, strain RIO1, active compounds read low
# [59] = locus YOR231W, strain MKK1, active compounds read low
# [60] = locus YOR329C, strain SCD5, active compounds read low
# [61] = locus YPL031C, strain PHO85, active compounds read low
# [62] = locus YPL153C, strain RAD53, active compounds read low
# [63] = locus YPL204W, strain HRR25, active compounds read low
# [64] = locus YPL209C, strain IPL1, active compounds read low
# [65] = locus YPL256C, strain CLN2, active compounds read low
# [66] = locus YPR025C, strain CCL1, active compounds read low
# [67] = locus YPR106W, strain ISR1, active compounds read low
# [68] = locus YPR111W, strain DBF20, active compounds read low
# [69] = strain NNK1, active compounds read low
# [70] = strain TSCII, active compounds read low
smiles,measurement,setting,value
O=C(NCCNc1ncc(C(F)(F)F)cc1Cl)C(F)(F)Sc1ccccc1,normalized growth,[1],0.985
same,normalized growth,[2],0.983
same,normalized growth,[3],0.971
same,normalized growth,[4],0.973
same,normalized growth,[5],0.984
same,normalized growth,[6],0.977
same,normalized growth,[7],0.97
same,normalized growth,[8],0.976
same,normalized growth,[9],0.957
same,normalized growth,[10],0.988
same,normalized growth,[11],0.898
same,normalized growth,[12],0.986
same,normalized growth,[13],0.978
same,normalized growth,[14],0.982
same,normalized growth,[15],0.919
same,normalized growth,[16],0.828
same,normalized growth,[17],0.924
same,normalized growth,[18],0.982
same,normalized growth,[19],0.988
same,normalized growth,[20],0.972
same,normalized growth,[21],0.885
same,normalized growth,[22],0.989
same,normalized growth,[23],0.916
same,normalized growth,[24],0.978
same,normalized growth,[25],0.909
same,normalized growth,[26],0.99
same,normalized growth,[27],0.994
same,normalized growth,[28],1
same,normalized growth,[29],0.912
same,normalized growth,[30],0.974
same,normalized growth,[31],0.98
same,normalized growth,[32],0.914
same,normalized growth,[33],0.887
same,normalized growth,[34],0.974
same,normalized growth,[35],0.899
same,normalized growth,[36],0.989
same,normalized growth,[37],0.939
same,normalized growth,[38],0.91
same,normalized growth,[39],0.908
same,normalized growth,[40],0.984
same,normalized growth,[41],0.991
same,normalized growth,"locus YLR113W, strain HOG1, active compounds read low",0.883
same,normalized growth,[42],0.916
same,normalized growth,[43],0.922
same,normalized growth,[44],0.876
same,normalized growth,[45],0.978
same,normalized growth,[46],0.907
same,normalized growth,[47],0.983
same,normalized growth,[48],0.978
same,normalized growth,[49],0.894
same,normalized growth,[50],0.985
same,normalized growth,[51],0.961
same,normalized growth,[52],0.983
same,normalized growth,[53],0.979
same,normalized growth,[54],0.905
same,normalized growth,[55],0.98
same,normalized growth,[56],0.893
same,normalized growth,[57],0.868
same,normalized growth,[58],0.966
same,normalized growth,[59],0.939
same,normalized growth,[60],0.987
same,normalized growth,[61],0.912
same,normalized growth,[62],0.907
same,normalized growth,[63],0.936
same,normalized growth,[64],0.975
same,normalized growth,[65],1
same,normalized growth,[66],0.98
same,normalized growth,[67],0.984
same,normalized growth,[68],0.968
same,normalized growth,[69],0.982
same,normalized growth,[70],0.982
O=C(NCCNc1ncc(Cl)cc1C(F)(F)F)C(F)(F)Sc1ccccc1,normalized growth,[1],0.982
same,normalized growth,[2],0.978
same,normalized growth,[3],0.975
same,normalized growth,[4],0.984
same,normalized growth,[5],0.979
same,normalized growth,[6],0.977
same,normalized growth,[7],0.992
same,normalized growth,[8],0.982
same,normalized growth,[9],0.981
same,normalized growth,[10],0.977
same,normalized growth,[11],0.987
same,normalized growth,[12],0.982
same,normalized growth,[13],0.991
same,normalized growth,[14],0.982
same,normalized growth,[15],0.996
same,normalized growth,[16],1.01
same,normalized growth,[17],1
same,normalized growth,[18],0.979
same,normalized growth,[19],0.984
same,normalized growth,[20],0.985
same,normalized growth,[21],0.996
same,normalized growth,[22],0.982
same,normalized growth,[23],0.991
same,normalized growth,[24],1.14
same,normalized growth,[25],0.994
same,normalized growth,[26],1.2 [resistant] (active)
same,normalized growth,[27],1.17
same,normalized growth,[28],1.19
same,normalized growth,[29],0.975
same,normalized growth,[30],0.986
same,normalized growth,[31],1.16
same,normalized growth,[32],0.934
same,normalized growth,[33],0.985
same,normalized growth,[34],0.989
same,normalized growth,[35],1.01
same,normalized growth,[36],1.19
same,normalized growth,[37],0.973
same,normalized growth,[38],0.991
same,normalized growth,[39],0.984
same,normalized growth,[40],0.973
same,normalized growth,[41],1.08
same,normalized growth,[42],0.979
same,normalized growth,[43],0.998
same,normalized growth,[44],0.986
same,normalized growth,[45],0.969
same,normalized growth,[46],0.984
same,normalized growth,[47],0.975
same,normalized growth,[48],0.983
same,normalized growth,[49],0.978
same,normalized growth,[50],0.984
same,normalized growth,[51],1.13
same,normalized growth,[52],0.989
same,normalized growth,[53],0.976
same,normalized growth,[54],0.972
same,normalized growth,[55],0.981
same,normalized growth,[56],1
same,normalized growth,[57],0.992
same,normalized growth,[58],1.02
same,normalized growth,[59],1.12
same,normalized growth,[60],0.985
same,normalized growth,[61],0.99
same,normalized growth,[62],1.01
same,normalized growth,[63],0.995
same,normalized growth,[64],0.983
same,normalized growth,[65],1.25 [resistant] (active)
same,normalized growth,[66],0.984
same,normalized growth,[67],0.982
same,normalized growth,[68],0.979
same,normalized growth,[69],0.993
same,normalized growth,[70],0.978
